# Results filed as inconclusive are left out. Where a call stands in place of a potency, no number is given. Calls of active or inactive are those of the source. Unless noted, the call rests on the fitted dose curve; in most records, active means well fitted curve in the direction sought with a large enough effect; inconclusive means small, poorly fitted or top-dose-only effect, or another doubt; inactive means no such curve, though single readings can be large; an effect the other way counts as inactive or inconclusive.
# Assays:
# [1] = Primary redox qHTS assay for identification of artifact compounds. (AID 1845223)
# Method in brief: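 Redox-cycling detection via DTT (250 uM final) oxidation coupled to Amplex Red (25 uM)/HRP (250 mU/mL) in HBSS. 15 min preincubation plus 30 min after DTT, room temperature. Ex/Em 525/598 nm; 4-parameter Hill fit against DMSO and 10 uM DA3003.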
# [2] = test system: PA-1; assay: Primary qHTS to identify gynecologic anti-cancer compounds using libraries of approved drugs and bioactive compounds (AID 1345084); conditions: Gynecologic cancer cell panel viability, ATPlite luminescence, 48 h; series mostly up to 57.5 µM; further: nearly all actives have a fitted effect of over 55% in size; further: potency means the concentration at half of the fitted maximal effect
# Method in brief: (§1)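 Cell viability after 48 h drug treatment, ATPlite luminescence readout; five doses.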
# [3] = test system: SKOV3; assay: as above; conditions: Gynecologic cancer cell panel viability, ATPlite luminescence, 48 h; series mostly up to 57.5 µM
# Method in brief: as §1
# [4] = test system: Tov-21-G; assay: as above; conditions: Gynecologic cancer cell panel viability, ATPlite luminescence, 48 h; series mostly up to 57.5 µM
# Method in brief: as §1
# [5] = biological target: Cytochrome P450 2C9 (Homo sapiens) (UniProt P11712); assay: Cytochrome P450 family 2 subfamily C member 9 (CYP2C9) small molecule antagonists: luciferase biochemical (cell-free) qHTS assay (AID 1645842; active means well fitted curve in the direction sought with a large enough effect in the repeat runs; an effect the other way counts as inactive or inconclusive; further: nearly all actives have a fitted effect of over 55% in size; further: potency means the concentration at half of the fitted maximal effect)
# Chain of Cytochrome P450 2C9 (Homo sapiens) (P11712 whole entry, looked up): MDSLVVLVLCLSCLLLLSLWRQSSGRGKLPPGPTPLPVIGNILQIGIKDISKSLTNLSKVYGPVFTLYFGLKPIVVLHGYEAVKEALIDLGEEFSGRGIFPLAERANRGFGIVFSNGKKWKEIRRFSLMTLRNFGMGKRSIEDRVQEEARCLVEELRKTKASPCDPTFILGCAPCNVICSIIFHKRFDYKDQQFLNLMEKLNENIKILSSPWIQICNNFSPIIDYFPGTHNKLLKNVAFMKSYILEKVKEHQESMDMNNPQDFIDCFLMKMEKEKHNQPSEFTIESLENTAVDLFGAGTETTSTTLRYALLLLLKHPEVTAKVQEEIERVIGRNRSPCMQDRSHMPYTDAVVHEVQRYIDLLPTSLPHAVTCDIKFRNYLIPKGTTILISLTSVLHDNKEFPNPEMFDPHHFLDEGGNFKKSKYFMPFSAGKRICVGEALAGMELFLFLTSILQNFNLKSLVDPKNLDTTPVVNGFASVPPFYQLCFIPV
# Method in brief: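 P450-Glo CYP2C9 system: proluciferin substrate with enzyme in mix containing 0.4% BSA, 10 min at room temperature, then NADPH regeneration solution added and incubated 1 h at 37C. Detection reagent stopped reaction; luminescence read after 20 min as RLU.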
# [6] = biological target: Cytochrome P450 2D6 (Homo sapiens) (UniProt P10635); assay: Cytochrome P450 family 2 subfamily D member 6 (CYP2D6) small molecule antagonists: luciferase biochemical (cell-free) qHTS assay (AID 1645840; active means well fitted curve in the direction sought with a large enough effect in the repeat runs; an effect the other way counts as inactive or inconclusive; further: nearly all actives have a fitted effect of over 55% in size; further: potency means the concentration at half of the fitted maximal effect)
# Chain of Cytochrome P450 2D6 (Homo sapiens) (P10635 whole entry, looked up): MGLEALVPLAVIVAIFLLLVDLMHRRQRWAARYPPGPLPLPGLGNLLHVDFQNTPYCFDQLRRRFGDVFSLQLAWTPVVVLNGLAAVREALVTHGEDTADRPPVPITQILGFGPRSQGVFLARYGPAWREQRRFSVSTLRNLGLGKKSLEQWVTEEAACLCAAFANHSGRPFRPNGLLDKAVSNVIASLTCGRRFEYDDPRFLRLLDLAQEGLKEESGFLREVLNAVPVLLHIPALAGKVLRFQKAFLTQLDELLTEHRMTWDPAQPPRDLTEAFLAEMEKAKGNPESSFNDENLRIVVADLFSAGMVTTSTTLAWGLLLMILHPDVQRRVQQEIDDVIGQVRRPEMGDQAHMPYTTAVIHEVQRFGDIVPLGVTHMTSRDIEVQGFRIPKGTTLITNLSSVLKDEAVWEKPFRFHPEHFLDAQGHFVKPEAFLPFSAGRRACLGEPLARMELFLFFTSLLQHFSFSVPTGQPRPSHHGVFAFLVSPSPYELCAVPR
# Method in brief: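 P450-Glo CYP2D6 system: proluciferin substrate converted by enzyme to luciferin, read by luminescence proportional to activity. Enzyme-substrate mix with compound 10 min at room temperature, then NADPH regeneration 1 h before detection reagent.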
# [7] = qHTS to identify inhibitors of the type 1 interferon - major histocompatibility complex class I in skeletal muscle: primary screen against the NCATS Mechanism Interrogation Plate v5.0 (MIPE) Libary (AID 1347411); further: nearly all actives have a fitted effect of over 65% in size; further: potency means the concentration at half of the fitted maximal effect
# Method in brief: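 Luminescence from CRISPR HiBit-tagged endogenous HLA-B in human myoblasts reported MHC class I level after 24 h of IFN-beta (4 ng/ml) plus compound. Compounds ran as 11-point 1:3 series, top 46 uM final.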
# [8] = qHTS assay to identify inhibitors of the type 1 interferon - major histocompatibility complex class I in skeletal muscle: Counter screen cell viability and HiBit confirmation (AID 1347412); conditions: iHSKM muscle cells + IFN-b, HiBiT or CellTiter-Glo, 24 h; further: potency means the concentration at half of the fitted maximal effect; nearly all actives have a fitted effect of over 60% in size
# Method in brief: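 Luminescence read-out: Nano-Glo HiBiT lytic signal from C-terminally HiBiT-tagged HLA-B in CRISPR-edited human myoblasts, plus CellTiter Glo ATP as viability counter screen. IFN-beta 4.0 ng/ml; 24 hrs treatment at 37 C, 5% CO2.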
# [9] = biological target: Catechol O-methyltransferase (Homo sapiens) (UniProt P21964); assay: Confirmatory Screen for Target Class Profiling of Small Molecule Inhibitors of Methyltransferases (AID 1745852; calls by dose curve); conditions: MTase-Glo luminescence, SAH detection, recombinant enzyme; measured here: COMT max response; stronger effect = lower value
# Chain of Catechol O-methyltransferase (Homo sapiens) (P21964 whole entry, looked up): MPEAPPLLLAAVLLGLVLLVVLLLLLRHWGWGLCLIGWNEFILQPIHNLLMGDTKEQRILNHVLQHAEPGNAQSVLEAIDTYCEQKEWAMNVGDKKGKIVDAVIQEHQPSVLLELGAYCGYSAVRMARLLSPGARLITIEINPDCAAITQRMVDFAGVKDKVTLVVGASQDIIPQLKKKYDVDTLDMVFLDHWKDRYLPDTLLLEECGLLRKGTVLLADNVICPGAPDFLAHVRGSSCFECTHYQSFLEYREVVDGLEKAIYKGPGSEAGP
# [10] = biological target: Guanidinoacetate N-methyltransferase (Homo sapiens) (UniProt Q14353); assay: as above; conditions: activity change, negative = inhibition: at 57.3 µM (top of the series) unless noted
# [11] = biological target: Nicotinamide N-methyltransferase (Homo sapiens) (UniProt P40261); assay: as above; conditions: MTase-Glo luminescence, SAH detection, recombinant enzyme; measured here: NNMT max response; stronger effect = lower value
# Chain of Nicotinamide N-methyltransferase (Homo sapiens) (P40261 whole entry, looked up): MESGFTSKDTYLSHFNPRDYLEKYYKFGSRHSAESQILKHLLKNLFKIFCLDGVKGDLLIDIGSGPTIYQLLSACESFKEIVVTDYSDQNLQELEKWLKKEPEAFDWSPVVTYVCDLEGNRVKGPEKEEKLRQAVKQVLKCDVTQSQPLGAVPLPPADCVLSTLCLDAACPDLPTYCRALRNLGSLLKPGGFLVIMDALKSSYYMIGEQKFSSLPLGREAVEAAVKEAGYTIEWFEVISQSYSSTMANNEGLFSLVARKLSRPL
# [12] = biological target: Phenylethanolamine N-methyltransferase (Homo sapiens) (UniProt P11086); assay: as above; conditions: MTase-Glo luminescence, SAH detection, recombinant enzyme; measured here: PNMT max response; stronger effect = lower value
# Chain of Phenylethanolamine N-methyltransferase (Homo sapiens) (P11086 whole entry, looked up): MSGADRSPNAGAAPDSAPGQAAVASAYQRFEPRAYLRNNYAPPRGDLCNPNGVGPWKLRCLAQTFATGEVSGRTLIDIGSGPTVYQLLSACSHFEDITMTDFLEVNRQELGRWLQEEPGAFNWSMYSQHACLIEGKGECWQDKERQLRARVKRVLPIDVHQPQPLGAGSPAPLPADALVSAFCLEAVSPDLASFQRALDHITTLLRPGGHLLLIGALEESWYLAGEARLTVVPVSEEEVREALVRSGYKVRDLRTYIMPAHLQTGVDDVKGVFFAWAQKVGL
smiles,measurement,setting,value
COc1ccc(-c2c(C)c(C(=O)NN3CCCCC3)nn2-c2ccc(Cl)cc2Cl)cc1,Potency,[1],inactive
same,Potency,[2],inactive
same,Potency,[3],inactive
same,Potency,[4],inactive
CC(C)c1ccc(NC(=O)C(c2ccccc2)N(C)C(=O)Cc2c[nH]c3ccccc23)cc1 (configuration not stated),Potency,[5],2.39 µM (active)
same,Potency,[2],inactive
same,Potency,[3],inactive
same,Potency,[4],inactive
CNc1nc(-c2ccc3c(N)n[nH]c3c2)cc(N2CC(C(=O)NC3CCCCC3)CCC2C)n1 (configuration not stated),Potency,[6],23.9 µM (active)
same,Potency,[5],2.13 µM (active)
same,Potency,[1],inactive
O=C(/C=C/n1cnc(-c2cc(C(F)(F)F)cc(C(F)(F)F)c2)n1)NNc1cnccn1,Potency,[1],inactive
same,Potency,[2],10 µM (active)
C=C(C(=O)O)C1CC2=C(C)C(=O)CC2C(C)CC1O (configuration not stated),Potency,[1],inactive
same,Potency,[3],inactive
CCOC(=O)CCC(=O)O[C@H]1[C@H](O[C@@H]2[C@@H](C)[C@H](O[C@H]3C[C@@](C)(OC)[C@@H](O)[C@H](C)O3)[C@@H](C)C(=O)O[C@H](CC)[C@@](C)(O)[C@H](O)[C@@H](C)C(=O)[C@H](C)CC2(C)O)O[C@H](C)C[C@@H]1N(C)C (some centres not stated),Potency,[2],inactive
same,Potency,[3],inactive
same,Potency,[4],inactive
CCC(=O)Nc1cccc(Oc2nc(Nc3ccc(N4CCN(C)CC4)cc3OC)ncc2Cl)c1,Potency,[7],inactive
same,Potency,[5],6.74 µM (active)
COc1ccccc1-c1c[nH]c2ncc(-c3cncc(C(=O)N(C)C)c3)cc12,Potency,[5],3.38 µM (active)
same,Potency,[2],31.6 µM (active)
COc1cc2nc(-c3cc(F)ccc3O)nc(N[C@@H]3CNC[C@H]3C(C)(C)O)c2cc1OC,Potency,[7],3.7 µM (active)
same,Potency,[5],inactive
same,Potency,[2],inactive
same,Potency,[3],inactive
same,Potency,[4],inactive
same,Potency,[8]; HiBiT,8.83 µM (active)
same,Potency,[8]; Viability,31.3 µM (active)
C=C1C(=O)O[C@@H]2C[C@@H](C)[C@]34C[C@]5(C(=O)O[C@H]6CC(C)=C([C@H](C)CCCO)[C@H](OC(=O)C(C)CC)[C@H]65)[C@@H](C(C)=C3C[C@@H]12)[C@H]4OC(C)=O (some centres not stated),Potency,[1],inactive
same,Potency,[3],inactive
C=C1C(=O)O[C@@H]2[C@H]1[C@H](O)C[C@]1(C)[C@@H](O)CC=C(C)[C@@H]21,Potency,[1],inactive
same,Potency,[2],inactive
COc1ccc(-c2nc(-c3cc(C(F)(F)F)cc(C(F)(F)F)c3)n(Cc3ccc(C(N)=O)cc3)c2-c2ccc(OC)cc2)cc1,Potency,[5],5.35 µM (active)
same,activity,[9],0.0984%
same,"activity change, negative = inhibition",[10],-0.694%
same,activity,[11],-7.68%
same,activity,[12],-1.33%
same,Potency,[1],inactive
same,Potency,[2],inactive
same,Potency,[3],inactive
same,Potency,[4],inactive
CN(C)C(=O)c1cc2cnc(Nc3ccc(N4CCNCC4)cn3)nc2n1C1CCCC1,Potency,[7],inactive
same,Potency,[6],inactive
same,Potency,[1],inactive
same,Potency,[3],inactive
same,Potency,[4],inactive

# From PubChem BioAssay (NCATS)
